Data as given in PubChem BioAssay (EPA / NIEHS).
Results filed as inconclusive are left out. The source made the active and inactive calls. The calls were made as follows, unless noted: active = hit-call score of the fitted dose curve at least 0.9, where 1 is the maximum; inactive = score below 0.9.

Columns and labels:
[1] = target: Transcription factor Sp1 (Homo sapiens) (UniProt P08047); test: ATG_Sp1_CIS: Attagene CIS-FACTORIAL HepG2 Assay for human Specificity Protein 1 (Sp1) (AID 2282961); conditions: HepG2 Sp1 cis-reporter transcription, actives raise or lower the signal
Chain of Transcription factor Sp1 (Homo sapiens) (P08047 whole entry, looked up): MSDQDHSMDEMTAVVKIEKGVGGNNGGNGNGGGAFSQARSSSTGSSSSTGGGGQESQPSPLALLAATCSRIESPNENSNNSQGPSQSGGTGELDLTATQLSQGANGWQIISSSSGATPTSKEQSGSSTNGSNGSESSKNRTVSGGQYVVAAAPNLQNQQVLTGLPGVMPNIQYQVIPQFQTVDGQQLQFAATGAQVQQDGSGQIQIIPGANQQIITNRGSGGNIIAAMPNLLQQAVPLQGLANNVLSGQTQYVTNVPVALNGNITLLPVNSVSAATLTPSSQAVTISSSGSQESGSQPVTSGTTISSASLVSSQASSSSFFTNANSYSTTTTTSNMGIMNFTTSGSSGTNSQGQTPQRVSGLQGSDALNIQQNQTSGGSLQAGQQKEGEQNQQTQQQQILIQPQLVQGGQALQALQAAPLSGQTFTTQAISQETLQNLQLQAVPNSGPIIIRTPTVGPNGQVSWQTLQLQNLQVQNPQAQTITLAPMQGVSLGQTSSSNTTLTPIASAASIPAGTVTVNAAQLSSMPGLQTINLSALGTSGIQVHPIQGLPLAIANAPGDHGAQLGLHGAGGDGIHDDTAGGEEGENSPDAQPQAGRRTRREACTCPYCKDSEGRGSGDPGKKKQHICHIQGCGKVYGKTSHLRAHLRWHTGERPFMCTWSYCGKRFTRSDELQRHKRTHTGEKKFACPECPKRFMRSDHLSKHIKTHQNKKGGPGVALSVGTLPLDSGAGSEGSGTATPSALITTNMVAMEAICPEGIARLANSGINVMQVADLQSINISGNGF
How it was run: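 After transient transfection of HepG2 cells with cis-promoter reporter units and 24 h chemical treatment, reporter transcripts were quantified by RT-PCR and capillary electrophoresis fluorescence. Gain- and loss-of-signal fitted against DMSO.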

[2] = ATG_SREBP_CIS: Attagene CIS-FACTORIAL HepG2 Assay for human Sterol Regulatory Element Binding (SREBP) (AID 2282962); conditions: HepG2 Attagene cis-factorial SREBP reporter, mRNA; actives raise or lower the signal
How it was run: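 Endogenous SREBP activity read as cis-element-driven reporter transcript in transiently transfected HepG2, 24 h post-dosing; quantified via RT-PCR plus capillary electrophoresis of fluorescent fragments. Gain or loss of signal fitted relative to DMSO baseline.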

[3] = target: Signal transducer and activator of transcription 3 (Homo sapiens) (UniProt P40763); test: ATG_STAT3_CIS: Attagene CIS-FACTORIAL HepG2 Assay for human Signal Transducer and Activator of Transcription 3 (STAT3) (AID 2282963); conditions: HepG2, Attagene cis-factorial STAT3 reporter transcription; actives raise or lower the signal
Chain of Signal transducer and activator of transcription 3 (Homo sapiens) (P40763 whole entry, looked up, the tested form may be a part): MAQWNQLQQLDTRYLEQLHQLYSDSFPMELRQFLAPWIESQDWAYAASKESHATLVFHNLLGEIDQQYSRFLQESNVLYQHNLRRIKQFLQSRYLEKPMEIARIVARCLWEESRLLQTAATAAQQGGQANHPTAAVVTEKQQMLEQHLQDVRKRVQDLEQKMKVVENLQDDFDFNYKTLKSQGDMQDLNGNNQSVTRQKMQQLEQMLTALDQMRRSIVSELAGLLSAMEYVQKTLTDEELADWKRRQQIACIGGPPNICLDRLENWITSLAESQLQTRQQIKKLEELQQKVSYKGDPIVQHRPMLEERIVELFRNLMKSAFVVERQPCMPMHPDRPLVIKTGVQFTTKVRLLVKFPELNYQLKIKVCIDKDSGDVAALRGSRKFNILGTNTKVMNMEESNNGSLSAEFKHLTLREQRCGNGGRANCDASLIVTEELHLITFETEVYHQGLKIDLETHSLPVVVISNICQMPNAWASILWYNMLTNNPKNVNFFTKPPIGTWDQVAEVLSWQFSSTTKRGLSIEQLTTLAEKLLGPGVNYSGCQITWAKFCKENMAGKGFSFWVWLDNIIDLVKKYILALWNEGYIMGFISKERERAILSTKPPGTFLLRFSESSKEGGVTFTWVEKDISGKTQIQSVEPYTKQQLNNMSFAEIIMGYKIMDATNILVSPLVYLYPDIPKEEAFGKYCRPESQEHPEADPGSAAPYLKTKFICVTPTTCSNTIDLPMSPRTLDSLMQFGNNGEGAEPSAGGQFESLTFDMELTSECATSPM
How it was run: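 Readout: fluorescent reporter mRNA fragments resolved by capillary electrophoresis. Setup: HepG2 transfected with MRTUs reporting endogenous transcription-factor activity, dosed 24 h. Gain or loss of signal fitted bidirectionally against DMSO control.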

[4] = ATG_TA_CIS: Attagene CIS-FACTORIAL HepG2 Assay for human TA Basal Promoter (AID 2282964); conditions: HepG2 Attagene CIS-factorial TA basal promoter reporter; actives raise or lower the signal
How it was run: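 HepG2 cells transiently transfected with multiple reporter units under cis promoter elements, reporting endogenous transcription factor activity; this endpoint tracks the TA basal promoter as background control. Reporter mRNA after 24 h dosing measured by RT-PCR/capillary electrophoresis; bidirectional fits versus DMSO.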

[5] = ATG_TCF_b_cat_CIS: Attagene CIS-FACTORIAL HepG2 Assay for human T-Cell-Factor with beta-catenin (TCF/b-cat) (AID 2282965); conditions: HepG2 TCF/beta-catenin cis-reporter transcription, actives raise or lower the signal
How it was run: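 HepG2, transient MRTU transfection, cis-element-driven reporters (endogenous TFs). 24 h compound exposure. Readout: reporter mRNA by RT-PCR + 6-FAM primer extension, HpaI digest, capillary electrophoresis. Gain/loss fit vs DMSO baseline.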

[6] = ATG_TAL_CIS: Attagene CIS-FACTORIAL HepG2 Assay for human TAL Basal Promoter (AID 2282966); conditions: HepG2 Attagene cis-factorial TAL promoter reporter; actives raise or lower the signal;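 also: background control endpoint measuring basal TAL promoter reporter mRNA not a specific factor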
How it was run: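 After 24 hours of chemical exposure, transfected HepG2 cells yielded RNA that was converted to 6-FAM-labelled, HpaI-digested reporter fragments for capillary electrophoresis. Values derive from bidirectional fitting against DMSO controls.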

[7] = ATG_TGFb_CIS: Attagene CIS-FACTORIAL HepG2 Assay for human Transforming Growth Factor (TGF) (AID 2282967); conditions: HepG2 Attagene CIS TGFb reporter, mRNA transcription; actives raise or lower the signal
How it was run: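 HepG2 cells transiently transfected with cis-promoter-driven multiple reporter units measure endogenous TF activity; reporter mRNA quantified at 24 h by RT-PCR, FAM labeling, HpaI digestion and capillary electrophoresis. Bidirectional fit vs DMSO.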

[8] = ATG_VDRE_CIS: Attagene CIS-FACTORIAL HepG2 Assay for human Vitamin D Receptor Element (VDRE) (AID 2282968); conditions: HepG2 VDRE cis-reporter transcription, actives raise or lower the signal
How it was run: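 Transient MRTU transfection of HepG2, 24 h compound exposure. Readout: reporter transcripts via RT-PCR and capillary electrophoresis, fluorescence. Bidirectional fit vs DMSO.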

[9] = target: Nuclear receptor subfamily 1 group I member 3 (Homo sapiens) (UniProt Q14994); test: ATG_CAR_TRANS: Attagene TRANS-FACTORIAL HepG2 Assay for human Constitutive Androstane Receptor (CAR) (AID 2282969; active = hit-call score of the fitted dose curve at least 0.9, where 1 is the maximum;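 also: activators raise reporter mRNA above DMSO so AC50 marks induction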); conditions: HepG2 Attagene TRANS-FACTORIAL CAR reporter
Chain of Nuclear receptor subfamily 1 group I member 3 (Homo sapiens) (Q14994 whole entry, looked up, the tested form may be a part): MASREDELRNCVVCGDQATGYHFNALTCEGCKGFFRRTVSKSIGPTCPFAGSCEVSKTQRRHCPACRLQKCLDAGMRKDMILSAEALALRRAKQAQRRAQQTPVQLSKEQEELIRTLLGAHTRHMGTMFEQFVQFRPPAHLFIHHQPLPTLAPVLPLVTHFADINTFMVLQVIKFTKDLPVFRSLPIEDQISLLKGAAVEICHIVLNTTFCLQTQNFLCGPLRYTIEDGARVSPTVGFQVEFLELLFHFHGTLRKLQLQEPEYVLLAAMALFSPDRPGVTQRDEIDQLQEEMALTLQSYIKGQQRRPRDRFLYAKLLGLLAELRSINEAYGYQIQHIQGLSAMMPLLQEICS
How it was run: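 Transiently transfected HepG2, multiplex TRANS reporters (CAR-Gal4 chimera driving GAL4-UAS reporter). 24 h dosing. Readout: reporter transcript by RT-PCR + capillary electrophoresis, fluorescence intensity; positive direction vs DMSO.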

[10] = target: Estrogen receptor (Homo sapiens) (UniProt P03372); test: ATG_ERa_TRANS: Attagene TRANS-FACTORIAL HepG2 Assay for human Estrogen Receptor alpha (ERa) (AID 2282970; active = hit-call score of the fitted dose curve at least 0.9, where 1 is the maximum); conditions: HepG2 Attagene TRANS ERa GAL4 reporter, mRNA
Chain of Estrogen receptor (Homo sapiens) (P03372 whole entry, looked up, the tested form may be a part): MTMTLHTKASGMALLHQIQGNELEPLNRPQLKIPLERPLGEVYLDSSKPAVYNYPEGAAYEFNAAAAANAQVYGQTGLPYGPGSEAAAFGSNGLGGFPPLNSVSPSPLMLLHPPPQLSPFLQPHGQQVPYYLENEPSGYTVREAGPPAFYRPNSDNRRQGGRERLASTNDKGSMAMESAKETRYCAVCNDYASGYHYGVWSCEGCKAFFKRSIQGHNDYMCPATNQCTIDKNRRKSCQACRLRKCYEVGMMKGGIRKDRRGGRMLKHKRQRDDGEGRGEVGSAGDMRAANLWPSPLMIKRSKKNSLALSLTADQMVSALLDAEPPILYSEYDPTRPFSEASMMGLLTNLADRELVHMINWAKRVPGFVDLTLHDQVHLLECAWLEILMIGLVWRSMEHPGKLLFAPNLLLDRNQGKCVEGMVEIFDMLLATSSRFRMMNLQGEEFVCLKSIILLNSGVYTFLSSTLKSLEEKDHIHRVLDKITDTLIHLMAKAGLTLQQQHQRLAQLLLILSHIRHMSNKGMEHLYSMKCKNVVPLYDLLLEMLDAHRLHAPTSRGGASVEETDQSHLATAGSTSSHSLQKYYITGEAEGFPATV
How it was run: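 Liver-derived HepG2 cells expressing chimeric nuclear receptor-Gal4 proteins from transient transfection were exposed for 24 hours. Gain of reporter mRNA signal versus DMSO, read by capillary electrophoresis of FAM-labelled PCR products, was recorded.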

Measured: AC50

O=C(O)Cc1ccccc1
inactive: all assays above

ClCc1cccnc1
active: [1] 30.8 µM | [7] 63.2 µM | [8] 48.3 µM
inactive: all other assays above

CCC1(c2ccc(N)cc2)CCC(=O)NC1=O (configuration not stated)
not listed: [9]
inactive: all other assays above

CCOP(=S)(OCC)SCCS(=O)(=O)CC
not listed: [9]
inactive: all other assays above

O=C(c1ccccc1)C(Cl)Cl
active: [1] 25.2 µM | [2] 26.4 µM | [5] 25 µM | [8] 7.69 µM
not listed: [9]
inactive: all other assays above

O=C(NCO)NCO
not listed: [9]
inactive: all other assays above

CC(=[OH+])/C=C(/C)[O-].CC(=[OH+])/C=C(/C)[O-].CC(=[OH+])/C=C(/C)[O-].[Fe]
not listed: [9]
inactive: all other assays above

CCCCCCCCC(=O)NCc1ccc(O)c(OC)c1
not listed: [9]
inactive: all other assays above

N#CCc1ccc(Cl)cc1
not listed: [9]
inactive: all other assays above

COP(=S)(OC)Oc1ccc(S(=O)(=O)N(C)C)cc1
active: [8] 38.8 µM
not listed: [9]
inactive: all other assays above

O=C(Nc1ccc2[nH]ccc2c1)c1cc2cc(F)ccc2n1Cc1cccc(F)c1
active: [1] 14.7 µM | [4] 14 µM | [5] 15.8 µM | [8] 11 µM
inactive: all other assays above

C=C(C)C(=O)[O][Sn]([CH2]CCC)([CH2]CCC)[CH2]CCC
active: [4] 0.591 µM | [8] 0.185 µM
not listed: [9]
inactive: all other assays above

C=CC#N
not listed: [9]
inactive: all other assays above

C(=NC1CCCCC1)=NC1CCCCC1
active: [2] 17.2 µM | [8] 3.69 µM
not listed: [9]
inactive: all other assays above

CC(C)C1CCC(Cc2ccc(Cl)cc2)C1(O)Cn1cncn1 (configuration not stated)
active: [8] 4.62 µM
inactive: all other assays above

COC[C@H](C)N(C(=O)CCl)c1c(C)csc1C
active: [8] 47.3 µM
not listed: [9]
inactive: all other assays above

N#CN=C(N)N
not listed: [9]
inactive: all other assays above

CCSC(C)CC1CC(=O)C(C(CC)=NOC/C=C/Cl)=C(O)C1 (configuration not stated)
active: [8] 11.3 µM
not listed: [9]
inactive: all other assays above

COS(=O)(=O)c1ccc(C)cc1
not listed: [9]
inactive: all other assays above

Nc1cccc(Cl)c1
active: [7] 0.739 µM
inactive: all other assays above

CCOP(=S)(OCC)Oc1nc(Cl)c(Cl)cc1Cl
active: [1] 65.3 µM | [2] 68.1 µM | [8] 5.83 µM | [10] 26.9 µM
inactive: all other assays above

CC(C)c1ccc(CO)cc1
active: [8] 36.2 µM | [10] 60.1 µM
not listed: [9]
inactive: all other assays above

O=[N+]([O-])c1ccc2c3c(cccc13)CC2
active: [7] 0.0823 µM | [8] 11.5 µM
not listed: [9]
inactive: all other assays above

CCCCP(CCCC)CCCC
not listed: [9]
inactive: all other assays above
